# Results as given in PubChem BioAssay (NCATS).
# Records with an inconclusive call do not appear. Values without a mark were called inactive. Calls follow the shape of the dose curve; as a rule, active = well fitted activation curve with a large enough effect in the signal ratio; inconclusive = small, poorly fitted or top-dose-only effect, or effect the other way, or a change in a side signal; inactive = flat fitted curve, though single readings scatter; the % refers to the signal ratio.
# Test: qHTS assay to identify small molecules that stimulate interleukin-8 (IL-8) secretion (AID 651758); also: 0% is about no effect
# Settings: HTRF ratio (665/615); series mostly up to 92.2 µM; activation: at the top concentration
# From the text: National Center for Advancing Translational Sciences [NCATS]
# NIH Chemical Genomics Center [NCGC]
# National Institutes of Environmental Health Sciences [NIEHS]
# National Toxicology Program [NTP]
# Interleukin-8 is a 8 kDa chemokine produced by macrophages and other cells like epithelial cells that is often associated with inflammation. Interleukin-8 secretion is a key parameter in localized inflammation. There is a growing concern for some of environmental chemicals which may contribute the increasing the incidence of inflammation. A homogeneous IL-8 assay using Time Resolved fluorescence (HTRF) technology based on Time Resolved Fluorescent Resonance Energy Transfer (TR-FRET) allows to measure IL-8 secreted from the cells in a 1536-well plate format.
# THP-1 cells were dispensed at 2000 cells/5ul/well in 1536-well white solid plates. After addition of 23 nl of compound, positive controls and DMSO only, the assay plates were incubated at 37 C for 16 hrs, followed by addition of 5 uL of mixture of cryptate labeled and XL665 labeled anti-IL-8 antibodies. After the assay plates were incubated at room temperature for 1-3 hrs, the plates were measured by an EnVision plate reader.
row,Compound,activation
1,COc1ccc(C(c2ccc(OC)cc2)C(Cl)(Cl)Cl)cc1,-1.48%
2,c1cc2ccc3cccc4ccc(c1)c2c34,0.488%
3,C1CCC(NC2CCCCC2)CC1,-3.78%
4,O=S(=O)(c1ccc(Cl)cc1)c1ccc(Cl)cc1,-0.363%
5,CCCCOC(=O)c1ccccc1C(=O)OCc1ccccc1,-19.6%
6,C=CC(=O)NCNC(=O)C=C,-7.14%
7,Nc1ccc([N+](=O)[O-])cc1,10.3%
8,O=C(O)COc1ccccc1,-4.82%
9,O=[N+]([O-])c1c(Cl)c(Cl)cc(Cl)c1Cl,17.8%
10,CCOP(=O)(NC(C)C)Oc1ccc(SC)c(C)c1 (stereo not given),-18.7%
